Assay results taken from PubChem BioAssay (NCI).
This is part of a sample that, as a whole, favours compounds with a hit. Of some 79,000 tested, about 15% had one in any assay. A number with no mark means an inactive call. Activity calls are given as the source filed them. No stated cut-off is given here; in the data, active means growth inhibition above about 70%; inactive means the rest.

Assays:
[1] = NCI Yeast Anticancer Drug Screen. Data for the rad50 strain (AID 155);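 further: 0% = growth of vehicle-only cultures of the same strain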; conditions: S. cerevisiae rad50 strain growth inhibition, hits give high values
Procedure, shortened: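 Vehicle-treated cultures provide the reference for the growth inhibition reported for compound-exposed, repair-deficient yeast.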

[2] = NCI Yeast Anticancer Drug Screen. Data for the mec2-1 strain (AID 157); conditions: S. cerevisiae mec2-1 strain, hits give high values
Procedure, shortened: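 Cells of the genetically defined mec2-1 yeast strain are incubated with test compound. Inhibition of growth is calculated against vehicle-treated controls.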

[3] = NCI Yeast Anticancer Drug Screen. Data for the sgs1 mgt1 strain (AID 161);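 further: 0% = growth of cultures given vehicle only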; conditions: S. cerevisiae sgs1 mgt1 strain, hits give high values
Procedure, shortened: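 Mutant yeast exposed to compound; growth scored against vehicle-only wells.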

[4] = NCI Yeast Anticancer Drug Screen. Data for the cln2 rad14 strain (AID 165);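 further: 0% = growth equal to vehicle treated cultures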; conditions: S. cerevisiae cln2 rad14 strain, hits give high values
Procedure, shortened: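 The screen exposed genetically defined yeast (cln2 rad14) to test compounds and scored growth inhibition relative to vehicle-treated controls.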

[5] = NCI Yeast Anticancer Drug Screen. Data for the bub3 strain (AID 167); conditions: S. cerevisiae bub3 mutant strain, hits give high values
Procedure, shortened: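 Mutant yeast screening strain plus compound; vehicle-treated cultures serve as the 0% inhibition reference.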

[6] = NCI Yeast Anticancer Drug Screen. Data for the mlh1 rad18 strain (AID 175); conditions: S. cerevisiae mlh1 rad18 strain growth inhibition, hits give high values
Procedure, shortened: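 Compound-treated yeast growth, normalised to vehicle controls. Strain bears defined DNA repair mutations.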

[7] = at 5.0 µM (retest, dose inferred, filed as 0.5)
[8] = at 50.0 µM (retest, dose inferred, filed as 5.0)

Row | SMILES | growth inhibition [1, 7] | growth inhibition [1, 8] | growth inhibition ([1]; at 50.0 µM) | growth inhibition [2, 7] | growth inhibition [2, 8] | growth inhibition ([2]; at 50.0 µM) | growth inhibition [3, 7] | growth inhibition [3, 8] | growth inhibition ([3]; at 50.0 µM) | growth inhibition [4, 7] | growth inhibition [4, 8] | growth inhibition ([4]; at 50.0 µM) | growth inhibition [5, 7] | growth inhibition [5, 8] | growth inhibition ([5]; at 50.0 µM) | growth inhibition [6, 7] | growth inhibition [6, 8] | growth inhibition ([6]; at 50.0 µM)
1 | O=C(c1ccccc1)c1ccc2cccc(O)c2n1 | 19% | 63% | 88.8% (active) | -18% | 31% | 91.5% (active) | -11% | 55% | 90.8% (active) | 5% | 34% | 88.8% (active) | -21% | 77% (active) | 91.7% (active) | -19% | 77% (active) | 89.4% (active)
2 | COCCNC(=O)C1C(=O)N(CCOC)C(=O)/C1=N/N (configuration not stated) | 1% | -1% | -33.3% | 1% | 5% | 0.6% | 8% | -1% | 13.6% | -2% | 6% | 35% | 0% | 20% | -0.25% | -3% | -2% | 5.5%
3 | OC(COc1ccc(Cl)cc1)CN1CCN(c2cccc(Cl)c2)CC1 (configuration not stated) | 20% | 99% (active) | 95.8% (active) | 37% | 100% (active) | 93.9% (active) | 80% (active) | 100% (active) | 98.5% (active) | 20% | 99% (active) | 85.8% (active) | 25% | 98% (active) | 95.5% (active) | 62% | 99% (active) | 96.3% (active)
4 | CCC1C(c2cccc(OC)c2O)c2cc3c(cc2OC1N1CCCC1)OCO3 (configuration not stated) | 21% | 43% | -66.2% | 22% | 19% | -19.7% | 26% | 25% | -52.7% | 31% | 45% | -28.6% | 17% | 26% | -5.3% | 22% | 63% | -29.7%
5 | Oc1[nH]c2ccccc2c1N=NC(=S)N1CCCCCC1 | 6% | 98% (active) | 54.5% | -5% | 97% (active) | 72.2% (active) | -13% | 98% (active) | 83.2% (active) | -17% | 98% (active) | 78.5% (active) | -28% | 99% (active) | 87.1% (active) | -8% | 98% (active) | 79.8% (active)
6 | CCCCCCCCCCCCCCN1CCSCC1 | 6% | 18% | 98.5% (active) | 3% | 14% | 96% (active) | 4% | 1% | 99% (active) | 5% | 14% | 98.6% (active) | 9% | 21% | 99% (active) | 5% | 12% | 98.8% (active)
7 | O=[N+]([O-])C(=C(Nc1ccccc1)Nc1ccccc1)/C(Cl)=C(\Cl)Br | -7% | 99% (active) | 98.7% (active) | 11% | 99% (active) | 99.5% (active) | 6% | 99% (active) | 99.3% (active) | 22% | 99% (active) | 99.3% (active) | -11% | 99% (active) | 99.2% (active) | 32% | 99% (active) | 99.2% (active)
8 | O=C(Nc1ccc(Cl)cc1)OCC1C2C=CC(C2)C1CO (configuration not stated) | 6% | 95% (active) | 86.8% (active) | -1% | 97% (active) | 75.7% (active) | 2% | 97% (active) | 98.4% (active) | 2% | 89% (active) | 66.5% | -3% | 92% (active) | 92.9% (active) | 5% | 97% (active) | 77.8% (active)
9 | O=[N+]([O-])c1ccc(C=NC2CCCCC2)c([N+](=O)[O-])c1 | 0% | 46% | 41% | -1% | 54% | 46% | 2% | 69% | 59.5% | -5% | 25% | -0.85% | 20% | 83% (active) | 55.5% | -5% | 85% (active) | 73.3% (active)
10 | CN1C(=O)C23SSC1(C)C(=O)N2c1ccccc1C3(C)C (configuration not stated) | 97% (active) | 99% (active) | 99% (active) | 98% (active) | 96% (active) | 99.6% (active) | 99% (active) | 100% (active) | 98% (active) | 98% (active) | 99% (active) | 99.3% (active) | 98% (active) | 99% (active) | 99.2% (active) | 99% (active) | 99% (active) | 99.3% (active)
11 | CC(CC(C#CCN(C)C)N(C)C)CC(C)(C)C (configuration not stated) | 22% | -9% | -5.3% | 1% | -10% | 15.6% | 3% | 5% | 13.3% | 1% | 24% | -7.5% | 7% | 14% | 41.1% | 6% | -5% | 38.6%
12 | CCN(CC)CCOc1ccc(C(O)(Cc2ccc(Cl)cc2)c2ccccc2)cc1 (configuration not stated) | 39% | 90% (active) | 90.9% (active) | 35% | 87% (active) | 83.8% (active) | 58% | 95% (active) | 97.5% (active) | 56% | 93% (active) | 98.3% (active) | 57% | 89% (active) | 81.2% (active) | 51% | 89% (active) | 97.2% (active)
13 | CC1=C(C(=O)OCCO[N+](=O)[O-])C(c2ccccc2[N+](=O)[O-])C(C(=O)OC(C)C)=C(C)N1 (configuration not stated) | 11% | 97% (active) | 83.5% (active) | 22% | 97% (active) | 87.7% (active) | -2% | 97% (active) | 90.3% (active) | 10% | 92% (active) | 86.9% (active) | -3% | 97% (active) | 89.6% (active) | 19% | 97% (active) | 85.5% (active)
14 | CSc1cc(N)nc(N)n1 | 3% | -4% | 73% (active) | 3% | 2% | 79.3% (active) | 4% | 14% | 80.3% (active) | 1% | 3% | 83.2% (active) | 1% | -3% | 38.9% | 2% | -6% | 93.4% (active)
15 | O=C(O)/C=C/c1ccc2c(c1)CC1(Cc3ccccc3C1)C2 | 27% | 82% (active) | 45.6% | 40% | 90% (active) | 66.2% | 84% (active) | 87% (active) | 73% (active) | 64% | 93% (active) | 83.3% (active) | 85% (active) | 92% (active) | 78.5% (active) | 67% | 88% (active) | 80% (active)
16 | O=C1/C(=C\c2ccc(Cl)cc2)SC2SC=C(c3ccc([N+](=O)[O-])cc3)N12 (configuration not stated) | 0% | 86% (active) | 98.3% (active) | 2% | 94% (active) | 98.9% (active) | -4% | 92% (active) | 99.2% (active) | -20% | 86% (active) | 98% (active) | -7% | 86% (active) | 86.8% (active) | 5% | 92% (active) | 98.6% (active)
17 | CC1=C(C(=O)Nc2ccc([N+](=O)[O-])cc2)C(c2ccccc2F)C(C(=O)Nc2ccc([N+](=O)[O-])cc2)=C(C)N1 | 19% | 19% | 56.4% | 5% | 5% | 74.3% (active) | 2% | 2% | 52% | 6% | 6% | 64% | -1% | -1% | 60% | -2% | -2% | 28.1%
18 | Cc1c(C)c(O)c2c(c1O)C(=O)C=C(Cl)C2=O | 99% (active) | 94% (active) | 88.3% (active) | 100% (active) | 96% (active) | 90.2% (active) | 100% (active) | 97% (active) | 88.3% (active) | 45% | 96% (active) | 90.7% (active) | 99% (active) | 97% (active) | 87.7% (active) | 99% (active) | 96% (active) | 88.6% (active)
19 | CN(C)c1ccc(/C=N/c2nc(-c3ccccc3)cs2)cc1 | 9% | 90% (active) | 94.9% (active) | 7% | 96% (active) | 98.4% (active) | 5% | 92% (active) | 98% (active) | 2% | 89% (active) | 97.2% (active) | 1% | 93% (active) | 93.2% (active) | 23% | 95% (active) | 97.8% (active)
